SMILES strings stand for the structures. The whole screen tested about 360,000 compounds, of which about 2,600 (0.72%) were called active. Not shown: some 5% with an inconclusive outcome. The entries come from a sample that favours actives as a whole. Entries that show only a call come without a potency. Unmarked numbers belong to inactive results. Calls follow the shape of the dose curve; as a rule, active = well fitted inhibition curve with a large enough effect; inconclusive = small, poorly fitted or top-dose-only effect; inactive = no such curve, though single readings can be large or run the other way.
Potency is read from the fitted curve at half-maximal effect.

A short description of this experiment: Primary qHTS for Inhibitors of ATXN expression. Also: nearly all actives have a fitted effect of over 55% in size. The conditions noted are these: HEK-293 ATXN2-luciferase reporter, luminescence, 24 h; series mostly up to 57 µM. In outline: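 qHTS (up to 57 uM final) was run with 24 h compound exposure of reporter cells at 37 °C. Each well was multiplexed: SteadyGlo luminescence measured ATXN2-luciferase expression after a fluorogenic Gly-Phe-AFC viability readout (25 uM final).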
A general note: In qHTS, concentration-response curves come from the screen itself.
As to `CCOc1cc(C=C2C(=O)N(c3ccccc3)N=C2C)cc(Cl)c1OCC(=O)OC`, the Potency entry is “inactive”.
Consider `COc1ccc(C(C#N)=C2C=CC(=NO)c3ccccc32)cc1`, for which the Potency entry was “inactive”.
Same read-out and setting: the result for `CC(C)(O)C(=O)NN(C(=O)c1ccccc1)c1cccc(Br)c1` reads “inactive”; that for `CCCCCc1c(-c2ccc(OC)c(OC)c2)ncn1CCc1ccccc1OC`, “inactive”; that for `Cc1cc(Br)cn2c(Cc3cccc(F)c3)c(-c3cccc(Br)c3)nc12`, “inactive”.
With `CCOc1cccc2c1N[C@@H](c1ccc(C(=O)O)cc1)[C@H]1CC=C[C@@H]21`, the Potency entry is “inactive”.
Same read-out and setting: the result for `OC(c1ccccc1)(c1ccccc1)C1CCN(CCCOc2ccccc2)CC1` reads “inactive”; that for `COc1ccc(CCNS(=O)(=O)c2cccc3cccnc23)cc1OC`, “inactive”; that for `Cc1cc(C)c2nc3nc(C)cc(C)c3c(N)c2c1`, 25.1 µM (active).
As for `Cc1cc(NC(=O)CCC(=O)N(c2cccc(F)c2)C(C(=O)NC2CCCC2)c2ccncc2)no1` (stereo unspecified), the Potency entry was “inactive”.
In the case of `Cc1ccc(NS(=O)(=O)c2cc3c(cc2Br)NC(=O)CO3)cc1C`, the Potency result is “inactive”.
For `O=c1oc2ccccc2cc1-c1cn(-c2ccccc2)c(=S)[nH]1`, the Potency was 8.91 µM (active).
For the compound `O=C(CC(NCc1cccnc1)C(=O)O)Nc1ccc(O)cc1` (stereo unspecified), the Potency entry was “inactive”.
Still for that read-out and setting: the value for `CCCCCCCCn1c2c(c(=N)c3c1CCC3)CCCC2` was 0.891 µM (active).
In the case of `CC(C)(C)c1cc(C(=O)O)c(NC(=O)Nc2ccc3[nH]ncc3c2)s1`, the Potency result is “inactive”.
On to `NCC[C@H](O)C(=O)N[C@@H]1C[C@H](N)[C@@H](O[C@H]2O[C@H](CN)[C@@H](O)[C@H](O)[C@@H]2O)[C@H](O)[C@@H]1O[C@H]1O[C@H](CO)[C@@H](O)[C@H](N)[C@@H]1O`, for which the activity change, negative = inhibition is 0.946% [at 0.709 µM].
For the compound `Cc1cc(Nc2cc(CN3CCOCC3)c3nc(C)c(Cc4ccc(Cl)cc4F)n3n2)n[nH]1`, the Potency was 19.3 µM (active).
For the compound `CCOc1ccc(-c2nonc2NC(=O)c2oc3ccc(C)cc3c2C)cc1OCC`, the Potency entry was “inactive”.
Same read-out and setting: the value for `CCCCNC(=O)C1CCCN(c2nnc(C)c3c(C)n(-c4ccc(Cl)cc4)nc23)C1` (stereo unspecified) was “inactive”.
The same measure, in the same setting: the value for `CC(OC(=O)c1ccc([N+](=O)[O-])cc1)C(=O)NCC1CCCCC1` (stereo unspecified) was “inactive”; that for `NC(=O)C1CCN(C(=O)c2cccc(NC(=O)c3nsc4ccccc34)c2)CC1` was “inactive”.
